# Measured values: PubChem BioAssay AID1508602 (The Scripps Research Institute Molecular Screening Center, 2020)
# Values joined by “and” are separate entries in the source; they are usually repeats but may differ in a detail not shown here. Identical values can stand only once. Out of some 650,000 compounds screened, about 6,800 (1%) were called active. Rule as the data show it: active = activation above about 4.9%; inactive = the rest. The sample as a whole holds a higher share of actives than the screen did.
# Biological target: G-protein coupled receptor 151 (Homo sapiens) (UniProt Q8TDV0)
# Test: activators of human GPR151, primary screen, cell-based, PathHunter beta-arrestin, luminescence (AID 1508602);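 also: 0% = median of compound wells and 100% = cells with positive control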
# Details: PathHunter beta-arrestin GPR151 cells, at 11.2 µM, hits give high values
# G-protein coupled receptor 151 (Homo sapiens), sequence (Q8TDV0 whole entry, looked up): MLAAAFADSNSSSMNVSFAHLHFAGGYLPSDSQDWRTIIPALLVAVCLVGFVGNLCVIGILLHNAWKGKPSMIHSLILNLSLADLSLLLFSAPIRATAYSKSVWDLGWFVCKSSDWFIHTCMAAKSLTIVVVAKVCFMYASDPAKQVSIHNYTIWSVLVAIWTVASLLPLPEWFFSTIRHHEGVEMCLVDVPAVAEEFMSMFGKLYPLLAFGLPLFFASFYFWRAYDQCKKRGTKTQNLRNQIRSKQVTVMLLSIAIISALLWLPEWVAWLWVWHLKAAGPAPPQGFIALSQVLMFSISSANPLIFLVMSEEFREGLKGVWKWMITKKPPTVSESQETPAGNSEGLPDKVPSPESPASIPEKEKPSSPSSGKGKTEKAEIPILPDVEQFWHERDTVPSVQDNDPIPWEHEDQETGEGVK
row,SMILES,activation
1,Cc1cc(OCC(=O)NNC(=O)COc2ccc(Br)cc2Br)cc(C)c1Cl,0.12% (inactive)
2,CCOC(=O)c1cccc(NC(=O)CCCOc2ccc(OC)cc2)c1,5.63% (active)
3,CCCN1C(=O)c2ccc(C(=O)Nc3ccc(C(C)=O)cc3)cc2C1=O,6.33% (active)
4,O=C(CCn1nnc2ccccc21)N/N=C/c1ccc2ccccc2c1,-0.0304% (inactive)
5,O=C1CCN(Cc2cc(F)cc(F)c2)CCN1Cc1ccc(Cl)s1,-0.0282% (inactive)
6,CCOc1ccc(-c2ccc(SCC(=O)Nc3cc(C)on3)nn2)cc1,1.58% (inactive)
7,CCC(C)(C)NC(=O)CN(C(=O)c1csnn1)c1cccc(C)c1C,-1.04% (inactive)
8,COc1ccc2nc(/C(C#N)=C\c3c[nH]c4ccccc34)[nH]c2c1,-0.394% (inactive)
9,COc1cccc(/C=C2\C(=O)NC(=O)N(c3ccccc3Cl)C2=O)c1,1.26% (inactive)
10,O=C(O)/C=C/c1ccccc1Cl,5.27% (active)
11,O=C(NCc1nc2ccccc2[nH]1)c1ccc2nc(-c3ccccc3)sc2c1,-1.41% (inactive)
12,COc1ccc(CC(=O)Nc2ccc(-c3nnc(-c4ccccc4)o3)cc2)cc1,7.27% (active)
13,COc1ccc(C(C)(C)C)cc1NC(=O)c1ccc2c(c1)NC(=O)C(C)S2 (stereo unspecified),-1.1% (inactive)
14,O=C(NC1CCN(Cc2ccccc2)CC1)c1ccc(-c2ccccc2)s1,0.522% (inactive)
15,Cc1nc(N2CCN(C)CC2)c2c(C)c(C(=O)NC3CCCCC3)sc2n1,0.833% (inactive)
16,COC(=O)CN(C)C(=O)CC1C(=O)NCCN1Cc1ccc(OC)c(OC)c1 (stereo unspecified),-0.568% (inactive)
17,CC(=O)Oc1cccc(N2C(=O)C3C4c5ccccc5C(C)(c5ccccc54)C3C2=O)c1 (stereo unspecified),22.7% (active)
18,CCCn1c(=N)c(C(=O)NC2CCCCC2)cc2c(=O)n3cccc(C)c3nc21,-0.974% (inactive)
19,O=C(Nc1ccc(F)c(F)c1)c1ccc(N2CC3CC(C2)c2cccc(=O)n2C3)c(NC(=O)c2ccc(Br)o2)c1 (stereo unspecified),2.62% (inactive)

row,SMILES,activation
1,CC1CCCC(C)N1C(=O)COC(=O)c1ccc(Cl)cc1N (stereo unspecified),-1.01% (inactive)
2,Cc1sc2ncnc(SC3CCCCN(C(=O)c4ccc(F)cc4)C3=O)c2c1C (stereo unspecified),2.61% (inactive)
3,Cc1c(C(=O)Nc2ccc(F)cc2Cl)sc2ncn(CC(=O)N3CCOCC3)c(=O)c12,-1.55% (inactive)
4,CCN1CCN(Cc2cc([N+](=O)[O-])ccc2O)CC1,-0.921% (inactive)
5,CCOC(=O)CNC(=O)c1sc2ncn(CC(=O)Nc3ccc(C(C)C)cc3)c(=O)c2c1C,-1.34% (inactive) and -1.19% (inactive)
6,NC(=O)C1CCN(C(=O)c2ccc(-c3ccccc3)cc2)CC1,5.25% (active)
7,Cn1cccc1CC(=O)N/N=C\c1c(Cl)cccc1Cl,0.023% (inactive)
8,NC(C(=O)N1CCN(C(=O)Nc2ccc3[nH]ncc3c2)CC1)c1cccc(Br)c1 (stereo unspecified),-1.09% (inactive)
9,O=C(CN1C(=O)c2ccccc2C1=O)NC(c1ccccc1)c1ccc(Br)cc1 (stereo unspecified),5.23% (active)
10,CCc1nc2sc3c(c2c2nnc(SCC(=O)NCc4ccco4)n12)CCCC3,-0.144% (inactive)
11,COc1cc(-c2coc3cc(O[C@@H]4O[C@H](CO)[C@@H](O)[C@H](O)[C@H]4O)c(OC)c(O)c3c2=O)cc(O)c1OC,8.99% (active)
12,CCOC(=O)c1ccc(CNC(=O)c2cc(CCc3ccccc3)no2)o1,0.0388% (inactive)
13,Cc1ccc(Cn2cc(C#N)c([N+](=O)[O-])n2)cc1,2.65% (inactive)
14,COc1cc(C2C(C(=O)Nc3ccccn3)=C(C)NC3=C2C(=O)CCC3)cc(OC)c1OC (stereo unspecified),0.722% (inactive)
15,Cc1cccc(NC(=S)N(CCCN2CCCC(C)C2)Cc2cccs2)c1 (stereo unspecified),2.67% (inactive)
16,Cc1ccc(CNC(=O)CCC2CCCN(C(=O)c3cccc(-c4ccco4)c3)C2)o1 (stereo unspecified),-0.6% (inactive)
17,COc1ccc(C2=NN(C(=O)CSc3nnc(CNC(=O)c4ccc(S(=O)(=O)N(C)C)cc4)n3C)C(c3ccc(C)cc3)C2)cc1 (stereo unspecified),1.11% (inactive)
18,COc1ccc(N2CCN(C(=O)c3ccc(Cn4c(=S)[nH]c5ccc(Br)cc5c4=O)cc3)CC2)cc1,-0.211% (inactive)
19,CC(=O)c1ccc(C(=O)NCC2Cc3cc(Cl)cc(-c4ccncc4)c3O2)s1 (stereo unspecified),1.35% (inactive)

row,SMILES,activation
1,Cc1[nH][nH]c(=O)c1C(c1ccc(-c2ccc(Cl)cc2)o1)c1c(C)[nH][nH]c1=O,0.733% (inactive)
2,Cc1cccc(-n2nc3c(c2NC(=O)CCC2CCCCC2)CS(=O)(=O)C3)c1C,5.19% (active)
3,O=C(/C=C/c1ccccc1)c1ccc(O[C@@H]2O[C@H](CO)[C@@H](O)[C@H](O)[C@H]2O)cc1O,0.684% (inactive)
4,CCOC(=O)C1=C(C)N(Cc2ccco2)C(=O)C1(NC(=O)c1ccccc1)C(F)(F)F (stereo unspecified),0.126% (inactive)
5,COc1ccc(C=C(C#N)C#N)c(CSc2ccccn2)c1,5.44% (active)
6,Cc1cn2c3c(=O)n(Cc4ccccc4)c(=O)n(C)c3nc2n1C,0.103% (inactive)
7,OCC1(Cc2ccccc2C(F)(F)F)CCN(Cc2ccncc2)CC1,-0.707% (inactive)
8,CN(CC(=O)Nc1ccccc1Cl)S(=O)(=O)c1ccc(F)cc1,-1.27% (inactive)
9,O=C(Nc1cc([N+](=O)[O-])ccc1Cl)c1cc(Cl)ccc1Cl,-0.475% (inactive)
10,CCOc1ccc(NS(=O)(=O)c2ccc(Cl)cc2)cc1,2.4% (inactive)
11,COC(=O)C1(C)NC(c2ccccc2OC)C2C(=O)N(c3ccccc3)C(=O)C21 (stereo unspecified),5.08% (active)
12,CCOC(=O)c1c(-c2ccc(C)cc2)csc1NC(=O)CNCCCO,0.601% (inactive)
13,CCOc1ccc(NC(=O)NC(=O)N(C)S(C)(=O)=O)cc1,-0.0562% (inactive)
14,Cc1ccc2nc3c(cc(C(=O)NC4CCCCC4)c(=N)n3C(C)C)c(=O)n2c1,0.735% (inactive)
15,Cn1ncc2c(Nc3cccc4ccccc34)ncnc21,2.47% (inactive)
16,CC1CCCC(NC(=O)CSc2cc(=O)n(C)c3ccc(Cl)cc23)C1C (stereo unspecified),1.18% (inactive)
17,COc1ccc2ccccc2c1CN1CCc2nnc(C(C)NC(=O)C(C)C)n2CC1 (stereo unspecified),1.9% (inactive)
18,O=C(Nc1ccc2[nH]ncc2c1)N1CCCNCC1,5.34% (active)
